Results on 25 molecules are retold here after ChEMBL document CHEMBL4296182, “CO-ADD screening of NIH NCI Diversity Set V”.

One assay has as its system Staphylococcus aureus. Description: Antibacterial activity against Staphylococcus aureus MRSA ATCC 43300 (CO-ADD:GP_020); MIC in CAMBH media using NBS plates, by Resazurin F(560/590). Type of assay: functional. As to conditions: Concentration 20 uM, ASSAY_TEST Inhibition of Bacterial Growth, detection method Resazurin, Fluorescence (ex560/em590), MEDIA CAMHB, plate type 384well, CORNING #3640, time 18 hr. (In general: Alamar Blue is a resazurin reagent that responds to reducing activity.)

Another assay concerns Acinetobacter baumannii. Description: Antibacterial activity against Acinetobacter baumannii ATCC 19606 (CO-ADD:GN_034); MIC in CAMBH media using NBS plates, by Resazurin F(560/590). Type of assay: functional. As to conditions: Concentration 20 uM, ASSAY_TEST Inhibition of Bacterial Growth, detection method Resazurin, Fluorescence (ex560/em590), MEDIA CAMHB, plate type 384well, CORNING #3640, time 18 hr.

Another assay concerns Escherichia coli. The experiment in a line: Antibacterial activity against Escherichia coli ATCC 25922 (CO-ADD:GN_001); MIC in CAMBH media using NBS plates, by Resazurin F(560/590). It counts as functional. The settings on record: Concentration 20 uM, ASSAY_TEST Inhibition of Bacterial Growth, detection method Resazurin, Fluorescence (ex560/em590), MEDIA CAMHB, plate type 384well, CORNING #3640, time 18 hr.

In another assay the test system is Klebsiella pneumoniae. As to conditions: Concentration 20 uM; ASSAY_TEST Inhibition of Bacterial Growth; detection method Absorption (OD600); MEDIA CAMHB; plate type 384well; NBS; CORNING #3640; time 18 hr.
The next assay relates to Candida albicans. As to conditions: 20 µM.
The subject of a further assay is Cryptococcus neoformans. As to conditions: Concentration 20 uM; ASSAY_TEST Inhibition of Fungal Growth; detection method Resazurin; Absorption (OD600-OD570); plate type 384well; NBS; CORNING #3640.

For part of these data: Measured potencies and affinities stand elsewhere.

The Inhibition is the relative decrease from the control value, in per cent.

In the case of `CCCn1cnc2c(S)nc(N)nc21`, the Inhibition in the assay with Staphylococcus aureus was 0.53%; in the assay with Acinetobacter baumannii, -16.82%; in the assay on Escherichia coli, 10%; with Klebsiella pneumoniae it was 2.88%; with Candida albicans, -1.47%; in the assay with Cryptococcus neoformans, -9.79%.
`Cc1ccc(/N=N/c2ccc(C)cc2NC(=O)Nc2ccccc2F)cc1`: the Inhibition in the assay on Staphylococcus aureus was 3.8%; in the assay on Acinetobacter baumannii, 6.73%; in the assay with Escherichia coli it was 1.93%; in the assay on Klebsiella pneumoniae it was 9.05%; with Candida albicans it was 6.78%; in the assay on Cryptococcus neoformans, 3.6%.
As to `CCn1c2ccccc2c2cc(NC(=O)Nc3ccc([N+](=O)[O-])cc3C)ccc21`, the Inhibition in the assay with Staphylococcus aureus was found to be 15.43%; with Acinetobacter baumannii, 8.35%; in the assay on Escherichia coli it was 6.19%; in the assay on Klebsiella pneumoniae it was 0.72%; in the assay on Candida albicans it was 18.4%; with Cryptococcus neoformans, 0.49%.
As for `Sc1ncnc2c1ncn2C1CCCC1`, the Inhibition was 12.18% in the assay with Staphylococcus aureus; -2.05% in the assay on Acinetobacter baumannii; 10.82% in the assay on Escherichia coli; 10.23% in the assay on Klebsiella pneumoniae; 3.52% with Candida albicans; -6.41% with Cryptococcus neoformans.
For `CCOC(=O)c1cc(OCC)c2c(ccc3ccccc32)n1`, the Inhibition in the assay with Staphylococcus aureus is -12.94%; in the assay on Acinetobacter baumannii, 1.72%; with Escherichia coli it was -4.9%; in the assay with Klebsiella pneumoniae, 7.15%; in the assay with Candida albicans, 2.28%; in the assay with Cryptococcus neoformans, -11.11%.
In the case of `CC1CCCC(CC(=O)O)(CC(=O)O)C1` (stereo not given), the Inhibition with Staphylococcus aureus is -13.43%; in the assay with Acinetobacter baumannii it was 0.95%; in the assay with Escherichia coli, -5.78%; with Klebsiella pneumoniae, 6.3%; with Candida albicans it was 2.72%; in the assay with Cryptococcus neoformans, -2.12%.
For the molecule `Sc1ncc2cnccn12`, the Inhibition with Staphylococcus aureus is -4.23%; in the assay on Acinetobacter baumannii it was -8.79%; in the assay on Escherichia coli, 10.26%; in the assay with Klebsiella pneumoniae, 3.96%; with Candida albicans, 0.86%; in the assay on Cryptococcus neoformans it was -12.71%.
On to `NS(=O)(=O)c1ccc(/N=N/c2ccc(O)[nH]c2=O)cc1`, for which the Inhibition is -4.07% in the assay with Staphylococcus aureus; -21.96% in the assay on Acinetobacter baumannii; 14.83% with Escherichia coli; 2.74% with Klebsiella pneumoniae; 3.25% in the assay on Candida albicans; -15.42% in the assay with Cryptococcus neoformans.
Consider `O=c1oc2c(cc1O)oc(=O)c1cc(O)c(O)c(O)c12`, for which the Inhibition is 7.4% in the assay with Staphylococcus aureus; 17.2% in the assay with Acinetobacter baumannii; 5.53% with Escherichia coli; 31.38% in the assay with Klebsiella pneumoniae; 14.8% in the assay on Candida albicans; -7.17% in the assay on Cryptococcus neoformans.
In the case of `Nc1ccnn1-c1ccccc1`, the Inhibition in the assay with Staphylococcus aureus is 7.55%; in the assay on Acinetobacter baumannii, -6.56%; with Escherichia coli, 2.95%; with Klebsiella pneumoniae, 26.2%; in the assay on Candida albicans, 2.01%; in the assay on Cryptococcus neoformans, -2.01%.
In the case of `CN(C)S(=O)(=O)Nc1ccccn1`, the Inhibition with Staphylococcus aureus was 6.72%; in the assay on Acinetobacter baumannii it was 9.21%; with Escherichia coli it was -0.96%; with Klebsiella pneumoniae, 17.6%; in the assay with Candida albicans it was 5.95%; in the assay on Cryptococcus neoformans it was -3.86%.
In the case of `O=C(Nc1ccc2ccccc2c1)c1cccc(F)c1`, the Inhibition is -15.53% in the assay on Staphylococcus aureus; -12.84% in the assay on Acinetobacter baumannii; 8.09% with Escherichia coli; 2.58% with Klebsiella pneumoniae; 9.01% with Candida albicans; -2.23% in the assay with Cryptococcus neoformans.
As to `N#Cc1n[nH]c2nc[nH]c(=O)c12`, the Inhibition with Staphylococcus aureus was 10.72%; in the assay on Acinetobacter baumannii it was -7.81%; with Escherichia coli, 9.33%; in the assay on Klebsiella pneumoniae, 13.07%; with Candida albicans it was 0.58%; with Cryptococcus neoformans, -10.99%.
In the case of `CCOC(=O)c1nc(SC)n(C)c1C(=O)OCC`, the Inhibition is 10.21% in the assay on Staphylococcus aureus; -12.95% in the assay on Acinetobacter baumannii; 18.32% in the assay with Escherichia coli; 2.22% in the assay on Klebsiella pneumoniae; 0.39% in the assay with Candida albicans; -13.08% in the assay on Cryptococcus neoformans.
As for `Cc1cc(O)c(C(C)C)cc1NC(=O)Nc1cccc2ccccc12`, the Inhibition was -3.74% in the assay on Staphylococcus aureus; -15.42% in the assay with Acinetobacter baumannii; 2.96% with Escherichia coli; 4.38% with Klebsiella pneumoniae; 8.57% in the assay on Candida albicans; -2.63% in the assay with Cryptococcus neoformans.
Take `O/N=C(/c1ccccc1)c1ccc2c3c(cccc13)CC2`: the Inhibition in the assay on Staphylococcus aureus is -1.68%; with Acinetobacter baumannii it was -12.52%; in the assay with Escherichia coli, 6.08%; in the assay on Klebsiella pneumoniae, 9.85%; in the assay with Candida albicans, 11.2%; in the assay with Cryptococcus neoformans, -8.52%.
Take `CC(=O)Nc1ccc2cc3ccc(NC(C)=O)cc3nc2c1`: the Inhibition in the assay with Staphylococcus aureus is 13.51%; in the assay on Acinetobacter baumannii, 10.7%; with Escherichia coli it was 0.73%; with Klebsiella pneumoniae, 15.61%; with Candida albicans it was 3.5%; in the assay with Cryptococcus neoformans, -4.12%.
For the molecule `CC(O)c1nc2c(c(=O)n(C)c(=O)n2C)n1C` (stereo not given), the Inhibition in the assay with Staphylococcus aureus was -5.57%; in the assay with Acinetobacter baumannii, -6.98%; in the assay on Escherichia coli, 6.75%; in the assay on Klebsiella pneumoniae, 7.56%; in the assay on Candida albicans, -1.01%; with Cryptococcus neoformans it was -6.24%.
For `O=C(CCl)NC1(C(=O)O)CCCC1`, the Inhibition in the assay on Staphylococcus aureus is -0.81%; in the assay on Acinetobacter baumannii, 16.39%; in the assay on Escherichia coli it was -6.53%; in the assay with Klebsiella pneumoniae, 9.23%; in the assay on Candida albicans, 6.58%; with Cryptococcus neoformans, -2.6%.
Consider `Cc1nn(-c2ccccc2)nc1C(=O)Nc1ccc2[nH]ncc2c1`, for which the Inhibition is 18.91% in the assay on Staphylococcus aureus; 2.54% in the assay with Acinetobacter baumannii; 5.87% in the assay with Escherichia coli; 6.45% with Klebsiella pneumoniae; -0.76% in the assay on Candida albicans; -15.47% in the assay with Cryptococcus neoformans.
In the case of `Sc1cnnc2ccccc12`, the Inhibition was -0.57% in the assay with Staphylococcus aureus; -12.95% in the assay on Acinetobacter baumannii; -15.13% in the assay with Escherichia coli; 9.37% with Klebsiella pneumoniae; 6.56% in the assay on Candida albicans; 22.39% with Cryptococcus neoformans.
As for `Oc1ccc(Cc2ccc(Cl)cc2)c(O)c1`, the Inhibition was 10.37% in the assay with Staphylococcus aureus; -6.86% in the assay on Acinetobacter baumannii; 10.87% with Escherichia coli; 7.26% with Klebsiella pneumoniae; -0.85% in the assay on Candida albicans; -7.42% in the assay with Cryptococcus neoformans.
As for `CN(C)S(=O)(=O)Nc1cccc(Br)c1`, the Inhibition with Staphylococcus aureus is 1.46%; in the assay with Acinetobacter baumannii, -10.63%; with Escherichia coli, 3.48%; in the assay with Klebsiella pneumoniae, 2.53%; with Candida albicans, 4.88%; in the assay on Cryptococcus neoformans it was 43.58%.
As for `O=S1(=O)CCN(Cc2ccccn2)CC1`, the Inhibition in the assay on Staphylococcus aureus was determined as 22.86%; in the assay on Acinetobacter baumannii, 16.69%; with Escherichia coli, 26.77%; in the assay on Klebsiella pneumoniae, 2.99%; with Candida albicans, 2.84%; in the assay with Cryptococcus neoformans it was 12.19%.
Regarding `CCCCSc1nc(O)cc(C(=O)O)n1`, the Inhibition was 3.28% with Staphylococcus aureus; -12.23% with Acinetobacter baumannii; 5.2% with Escherichia coli; 7.02% in the assay on Klebsiella pneumoniae; 2.48% in the assay with Candida albicans; -8.23% in the assay with Cryptococcus neoformans.
